# Compound activity from PubChem.
# Only some compounds are listed: those with a hit (about 18% of all), similar ones and a draw of the others.
# CtBP-E1A blk = CtBP/E1A binding inhibition; AlphaScreen GST-E1A/His-CtBP binding, 1536-well; hits give low values; activity change, % (test concentration not listed); hit rate 0.49% among 340,000; AID 651724; in the data active = activity change below about -65%; inconclusive = mostly about -30% to -63%
#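 GST-E1A and His-tagged CtBP (125 nM each as 5X stock) were preincubated with pin-transferred compound for 2 h at 37 °C in the dark, then glutathione donor and nickel acceptor beads were added for 1 h before AlphaScreen reading.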
# TDP1 cell noCPT = qHTS for Inhibitors of human tyrosyl-DNA phosphodiesterase 1 (TDP1): qHTS in cells in absence of CPT. DT40 Tdp1-/- hTDP1 cells, no CPT, ATP luminescence, 48 h. hit rate 15% among 420,000. Potency, µM (titrated, usually from 46.2 µM), for inactives: at the top dose activity change, negative = growth inhibition, usual class: inhibitors; note: potency is the fitted concentration of half-maximal effect; nearly all actives have a fitted effect of over 55% in size
#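 Camptothecin absent (DMSO only). Human TDP1-complemented DT40 knockout cells, 400 cells/well, 37 °C for minimum 48 hr; ATP measured via CellTiter-Glo, 30 min dark incubation, luminescence.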
# IL1B secr inh = inhibitors of inflammasome signaling (IL-1 beta secretion). THP-1 LPS/ATP IL-1B secretion, AlphaLISA, 16 h; hits give low values. activity change, % at 57.5 µM. hit rate 4.7% among 360,000. AID 743279; in the data active = activity change below about -50%; inconclusive = mostly about -30% to -49%
#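 Secreted IL-1B measured by AlphaLISA bead assay after 16 h compound exposure of THP-1 cells; compounds (final up to 57.5 uM) added 1 h before LPS (250 ng/mL) and ATP (1.25 mM) stimulation; lower signal means less secretion.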
# TDP1 inh = blocks human tyrosyl-DNA phosphodiesterase 1 | Potency, µM (doses to about 130 µM), without a hit: at the top dose activity change, negative = inhibition, hits mostly inhibitors | hit rate 0.28% among 350,000 | Q9NUW8 | AID 485290 | recombinant TDP1, AlphaScreen DNA substrate cleavage; note: potency is the fitted concentration of half-maximal effect; nearly all actives have a fitted effect of over 40% in size
#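 Tdp1 1 nM final; 15 min RT w/ cpd; substrate 15 nM, 5 min; beads 10 ug/ml, 10 min; AlphaScreen read. Neg ctrl: no enzyme.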
# DT40 TDP1 CPT = DT40-hTDP1 cell growth loss with CPT; chicken DT40 Tdp1-/-;hTDP1 cells + 20 nM CPT, ATP luminescence, 48 h; Potency, µM (doses to about 46.2 µM), for inactives: at the top dose activity change, negative = growth inhibition, actives largely listed as inhibitors; hit rate 12% among 420,000; AID 686979; note: potency is the fitted concentration of half-maximal effect; nearly all actives have a fitted effect of over 55% in size
#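 Chicken DT40 Tdp1-/- cells stably complemented with human TDP1 were seeded at 400 cells/well in medium containing 20 nM camptothecin, exposed to pin-transferred compounds, and grown at 37 °C for at least 48 hr. Viability was read as ATP luminescence.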
# Six1-Eya2 blk = blocks human Six1 binding to Eya2; Q15475+O00167; AlphaScreen GST-Six1/His-Eya2 binding, biochemical; hits give low values; activity change, % (test concentration not listed); hit rate 0.56% among 360,000; in the data active = activity change below about -65%; inconclusive = mostly about -30% to -63%
# Target sequence (O00167 whole entry, looked up): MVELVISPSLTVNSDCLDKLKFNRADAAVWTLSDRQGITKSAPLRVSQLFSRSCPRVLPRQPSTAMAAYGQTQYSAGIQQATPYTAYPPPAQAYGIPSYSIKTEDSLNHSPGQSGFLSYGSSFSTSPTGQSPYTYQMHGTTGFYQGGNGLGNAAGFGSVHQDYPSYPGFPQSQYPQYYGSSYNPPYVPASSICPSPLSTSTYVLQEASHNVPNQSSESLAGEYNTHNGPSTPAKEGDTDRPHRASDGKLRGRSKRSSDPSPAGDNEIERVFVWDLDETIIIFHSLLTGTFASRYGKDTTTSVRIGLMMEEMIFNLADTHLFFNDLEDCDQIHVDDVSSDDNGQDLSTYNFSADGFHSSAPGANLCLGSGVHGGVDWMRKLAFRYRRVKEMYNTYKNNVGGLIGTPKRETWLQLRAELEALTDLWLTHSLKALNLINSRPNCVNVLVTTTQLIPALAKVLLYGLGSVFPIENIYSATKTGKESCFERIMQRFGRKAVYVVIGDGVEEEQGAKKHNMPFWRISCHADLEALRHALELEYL
# Target sequence (Q15475 whole entry, looked up): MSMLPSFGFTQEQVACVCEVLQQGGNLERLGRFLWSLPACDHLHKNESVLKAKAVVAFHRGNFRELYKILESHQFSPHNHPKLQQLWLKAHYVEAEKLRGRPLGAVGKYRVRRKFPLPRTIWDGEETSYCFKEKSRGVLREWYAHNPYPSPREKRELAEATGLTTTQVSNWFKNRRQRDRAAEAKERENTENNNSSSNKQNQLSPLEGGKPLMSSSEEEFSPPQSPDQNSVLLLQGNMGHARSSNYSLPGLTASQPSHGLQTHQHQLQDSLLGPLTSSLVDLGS
#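 AlphaScreen with GST-Six1 and His-Eya2 (5X mix: 250 nM and 500 nM), glutathione donor and nickel acceptor beads; buffer 50 mM Tris pH 8.0, 300 mM NaCl, 1 mM TCEP; 1 h at 37 C in the dark.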
# The depositor's hits bear a star; i = inactive; ? = inconclusive; nt = no result given; [ ] = another dose, or the depositor's remark. Unless noted, calls come from the whole dose curve; as a rule, active = well fitted curve in the direction sought with a large enough effect; inconclusive = small, poorly fitted or top-dose-only effect, or another doubt; inactive = no such curve, though single readings can be large; an effect the other way counts as inactive or inconclusive. % is set by controls: 0 for no effect and ±100 for the full control effect.
SMILES,CtBP-E1A blk,TDP1 cell noCPT,IL1B secr inh,TDP1 inh,DT40 TDP1 CPT,Six1-Eya2 blk
CC(=O)Nc1cc(-c2cccc(C(=O)N(C)C)c2)cn2c(-c3cccc(C(=O)N(C)C)c3)cnc12,-12,?,-4,nt,?,-7
CCOC(=O)c1ccc(NC(=O)CSc2nccn2C)cc1,-2,?,-15,9%,?,-3
CN1CCc2c1nc1ccccc1c2NC(=O)CN1CCCC1,-22,?,-4,nt,-5%,-1
O=C(NCC1CC1(Cl)Cl)Nc1ccc(Cl)c(Cl)c1 (centres undefined),17,?,-95*,0%,?,6
Cc1ccc(S(=O)(=O)c2c(N)n(Cc3ccco3)c3nc4ccccc4nc23)cc1C,1,?,?,-4%,?,4
CCCCSc1nc2sc3c(c2c(=O)[nH]1)CCC3,8,0%,-12,3%,-15%,3
Cc1ncc(CN2CCN(CCC(C)C)C(CCO)C2)s1 (centres undefined),nt,1%,-16,-3%,10%,1
CCN(C(=O)COC(=O)/C=C/c1c(C)nn(-c2ccccc2)c1C)C1CCS(=O)(=O)C1 (centres undefined),-71*,-13%,23,-2%,8%,-7
COc1cc(-c2c(-c3ccc4c(c3)OCO4)noc2-c2ccsc2)ccc1F,3,?,-17,nt,?,-5
CCOc1ccc(CNc2ccc(N3CCN(Cc4ccccc4)CC3)cc2)cc1,?,?,-1,9%,?,?
COc1ccc(/C=C/c2nc(N)nc(-c3ccccc3O)n2)cc1,10,?,22,-1%,3%,1
CCc1ccccc1NC(=O)CN1CCN(C(=O)CNC(=O)c2ccc(-c3ccccc3)cc2)CC1,2,7.3µM*,-3,1%,4.6µM*,0
Cn1nc(-c2ccccc2F)c2cc(C(=O)NCc3cccc(Cl)c3)sc21,nt,?,nt,-1%,15µM*,nt
CCC1CCCCN1CCCNC(=O)Cn1ncc2c(C)n(Cc3ccccc3Cl)c(C)c2c1=O (centres undefined),-2,18µM*,-11,nt,18µM*,-10
CCCn1cc(S(=O)(=O)c2ccccc2)c(=O)c2cc(F)c(N3CCCCC3)cc21,nt,?,nt,2%,?,nt
COc1ccc(NC(=O)N(CCN2CCCC2)Cc2cc3cc(OC)c(OC)cc3[nH]c2=O)cc1,-9,-25%,-8,6%,-9%,-20
Cc1cc(C)c2c(=O)c3c(oc2c1)C(=O)N(CCO)C3c1cccc(O)c1 (centres undefined),-6,-16%,-58*,5%,-14%,11
COc1ccc(/C=C/C(=O)NCCc2c[nH]c3ccccc23)cc1OC,nt,?,-12,7%,?,-5
CCC(=O)Nc1ccc(C(=O)COC(=O)c2nc3nccc(C)n3n2)cc1,6,26%,10,16µM*,-23%,-21
COc1ccc(N2C(=O)CS/C2=N\C(=S)Nc2ccccc2)cc1,-2,5.8µM*,31,0%,6.5µM*,-15
Cc1ccc(NC(=O)Cc2n[nH]c(=O)c3ccccc23)cc1S(=O)(=O)N1CCCCCC1,1,16µM*,-9,2%,?,-7
CCN1/C(=C/C=C/c2oc3ccc4ccccc4c3[n+]2CC)Oc2ccc3ccccc3c21,3,0.18µM*,-6,nt,0.65µM*,7
CSc1ccc(NC(=O)N2CCC(C(=O)c3ccc(F)cc3)CC2)cc1,-21,?,-69*,9%,?,0
CC12CCC(=O)C=C1CCC1C2CCC2(C)C(c3csc(N)n3)CCC12 (centres undefined),-1,5.8µM*,-82*,nt,5.8µM*,-16
COCCNC(=O)Nc1ccc2c(c1)N(C)C(=O)c1ccccc1S2,12,-12%,-2,2%,9%,-10
